Inconclusive results are not listed. Activity calls are given as the source filed them. The calls were made as follows, unless noted: active = hit-call score of the fitted dose curve at least 0.9, where 1 is the maximum; inactive = score below 0.9.
Key:
[1] = target: Glucocorticoid receptor (Homo sapiens) (UniProt P04150); assay: ATG_GR_TRANS: Attagene TRANS-FACTORIAL HepG2 Assay for human Glucocorticoid Receptor (GR) (AID 2282978; active = hit-call score of the fitted dose curve at least 0.9, where 1 is the maximum;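 also: activators score as hits since higher reporter transcript over DMSO is fitted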); settings: HepG2 Attagene TRANS GR reporter, mRNA transcription
Chain of Glucocorticoid receptor (Homo sapiens) (P04150 whole entry, looked up, the tested form may be a part): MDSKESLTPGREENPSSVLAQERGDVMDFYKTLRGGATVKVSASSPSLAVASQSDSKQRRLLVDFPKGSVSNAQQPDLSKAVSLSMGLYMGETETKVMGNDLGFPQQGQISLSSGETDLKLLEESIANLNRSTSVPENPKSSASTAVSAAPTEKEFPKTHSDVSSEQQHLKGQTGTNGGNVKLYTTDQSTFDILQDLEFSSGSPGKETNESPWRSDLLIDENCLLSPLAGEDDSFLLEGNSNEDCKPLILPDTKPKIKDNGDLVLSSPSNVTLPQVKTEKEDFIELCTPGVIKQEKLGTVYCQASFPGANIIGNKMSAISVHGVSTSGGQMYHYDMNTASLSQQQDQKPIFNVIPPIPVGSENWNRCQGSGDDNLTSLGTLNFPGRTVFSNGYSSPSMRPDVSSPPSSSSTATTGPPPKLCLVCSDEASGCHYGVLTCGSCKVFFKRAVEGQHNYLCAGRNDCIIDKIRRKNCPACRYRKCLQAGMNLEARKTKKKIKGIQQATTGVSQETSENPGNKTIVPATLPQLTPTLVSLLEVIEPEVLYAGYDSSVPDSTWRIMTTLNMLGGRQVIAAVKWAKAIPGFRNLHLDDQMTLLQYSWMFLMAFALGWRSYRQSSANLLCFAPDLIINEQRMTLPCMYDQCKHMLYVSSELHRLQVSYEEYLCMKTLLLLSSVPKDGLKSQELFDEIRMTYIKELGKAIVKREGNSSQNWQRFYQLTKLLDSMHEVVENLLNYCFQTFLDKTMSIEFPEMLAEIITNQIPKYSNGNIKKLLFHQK
Outline: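 Transient MRTU transfection of HepG2 (GAL4-UAS reporters, exogenous NR-GAL4 chimeras), 24 h dosing. Readout: reporter transcript via RT-PCR + capillary electrophoresis fluorescence. Positive direction vs DMSO baseline.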

[2] = ATG_M_06_TRANS: Attagene TRANS-FACTORIAL HepG2 Assay for M06 Transcription Factor (Internal Marker) (AID 2282983; active = hit-call score of the fitted dose curve at least 0.9, where 1 is the maximum); settings: HepG2 Attagene TRANS M06 internal marker reporter
Outline: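 Measured by capillary electrophoresis of fluorescently labelled RT-PCR products, this endpoint reflects reporter mRNA in HepG2 cells harbouring exogenous NR-GAL4 reporter constructs after 24 h exposure, with DMSO as baseline.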

[3] = ATG_M_32_TRANS: Attagene TRANS-FACTORIAL HepG2 Assay for M32 Transcription Factor (Internal Marker) (AID 2282984; active = hit-call score of the fitted dose curve at least 0.9, where 1 is the maximum;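 also: transcript level of a background control reporter unit measured by RT-PCR and capillary electrophoresis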); settings: HepG2 Attagene TRANS M32 internal marker reporter
Outline: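 Measures reporter mRNA induction in human HepG2 liver cells after 24 h chemical treatment. Transcripts from transiently transfected GAL4-UAS reporter units are amplified, fluorescently labelled and sized by capillary electrophoresis; gain of signal relative to DMSO.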

[4] = target: Nuclear receptor subfamily 4 group A member 2 (Homo sapiens) (UniProt P43354); assay: ATG_NURR1_TRANS: Attagene TRANS-FACTORIAL HepG2 Assay for human Nuclear Receptor Related Protein 1 (NURR1) (AID 2282985; active = hit-call score of the fitted dose curve at least 0.9, where 1 is the maximum); settings: HepG2 Attagene TRANS reporter, mRNA readout
Outline: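 Transient transfection of HepG2, human liver cells, with multiple GAL4-UAS reporter transcription units. Cells dosed 24 h, RNA isolated, reverse-transcribed, PCR-amplified, FAM-labelled, HpaI-digested, sized by capillary electrophoresis. DMSO served as negative control.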

[5] = target: Transcriptional activator Myb (Homo sapiens) (UniProt P10242); assay: ATG_Myb_CIS: Attagene CIS-FACTORIAL HepG2 Assay for human Myeloblastosis (Myb) Proto-Oncogene Transcription Factor (AID 2282986); settings: HepG2 Attagene CIS-FACTORIAL Myb reporter transcription; actives raise or lower the signal
Chain of Transcriptional activator Myb (Homo sapiens) (P10242 whole entry, looked up): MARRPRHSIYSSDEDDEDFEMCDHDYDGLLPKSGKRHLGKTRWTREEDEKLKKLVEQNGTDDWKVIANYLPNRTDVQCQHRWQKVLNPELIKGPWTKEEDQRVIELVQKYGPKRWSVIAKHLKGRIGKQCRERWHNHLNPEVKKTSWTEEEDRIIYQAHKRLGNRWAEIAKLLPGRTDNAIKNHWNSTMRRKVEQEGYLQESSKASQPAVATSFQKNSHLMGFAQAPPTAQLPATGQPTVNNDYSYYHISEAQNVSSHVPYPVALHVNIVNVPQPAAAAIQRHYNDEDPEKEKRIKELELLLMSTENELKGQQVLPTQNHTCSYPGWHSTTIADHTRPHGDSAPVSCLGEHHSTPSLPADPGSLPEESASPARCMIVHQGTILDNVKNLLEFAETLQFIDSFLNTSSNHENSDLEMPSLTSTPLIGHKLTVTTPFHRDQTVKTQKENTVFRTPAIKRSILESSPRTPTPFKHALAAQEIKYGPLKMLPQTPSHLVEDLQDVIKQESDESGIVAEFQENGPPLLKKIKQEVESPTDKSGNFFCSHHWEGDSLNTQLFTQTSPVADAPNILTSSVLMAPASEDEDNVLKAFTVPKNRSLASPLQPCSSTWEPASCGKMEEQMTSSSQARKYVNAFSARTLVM
Outline: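 HepG2, transient MRTU transfection (cis-element promoters, endogenous TF activity), 24 h compound exposure. Readout: reporter mRNA via RT-PCR, 6-FAM labeling, HpaI digest, capillary electrophoresis. Gain/loss fit vs DMSO.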

[6] = target: Nuclear respiratory factor 1 (Homo sapiens) (UniProt Q16656); assay: ATG_NRF1_CIS: Attagene CIS-FACTORIAL HepG2 Assay for human Nuclear Respiratory Factor 1 (NRF1) Orphan Gene (AID 2282987); settings: HepG2 NRF1 cis-element reporter, Attagene multiplex; actives raise or lower the signal
Chain of Nuclear respiratory factor 1 (Homo sapiens) (Q16656 whole entry, looked up): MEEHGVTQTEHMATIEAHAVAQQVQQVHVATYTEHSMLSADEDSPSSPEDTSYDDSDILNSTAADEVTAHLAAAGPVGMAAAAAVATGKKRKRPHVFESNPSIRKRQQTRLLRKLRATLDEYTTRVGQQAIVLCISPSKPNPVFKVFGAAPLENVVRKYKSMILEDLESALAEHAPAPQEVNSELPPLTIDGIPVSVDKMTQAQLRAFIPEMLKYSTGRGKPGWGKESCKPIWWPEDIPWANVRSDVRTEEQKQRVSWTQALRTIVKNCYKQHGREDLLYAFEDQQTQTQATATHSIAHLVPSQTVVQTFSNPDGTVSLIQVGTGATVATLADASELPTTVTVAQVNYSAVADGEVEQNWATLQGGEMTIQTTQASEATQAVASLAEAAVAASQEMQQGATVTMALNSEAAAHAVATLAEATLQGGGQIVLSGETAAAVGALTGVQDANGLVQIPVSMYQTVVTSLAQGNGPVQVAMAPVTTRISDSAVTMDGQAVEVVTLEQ
Outline: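 Endogenous NRF1-driven reporter transcription measured in transiently transfected human HepG2 liver cells. Readout: reporter mRNA by RT-PCR and capillary electrophoresis with fluorescence detection, 24 h post-dosing. Gain or loss of signal fitted relative to DMSO baseline.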

[7] = ATG_NFI_CIS: Attagene CIS-FACTORIAL HepG2 Assay for human Nuclear Factor I (NFI) (AID 2282989); settings: HepG2 cis-regulatory reporter, NFI response element transcription; actives raise or lower the signal
Outline: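 Endogenous TF activity in HepG2 cells transiently transfected with cis-element-driven multiplexed reporter units, read 24 h after dosing. Reporter mRNA quantified by RT-PCR, 6-FAM labelling, HpaI digestion and capillary electrophoresis; bidirectional fit versus DMSO.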

[8] = target: Myc proto-oncogene protein (Homo sapiens) (UniProt P01106); assay: ATG_Myc_CIS: Attagene CIS-FACTORIAL HepG2 Assay for human Myelocytomatosis (Myc) Proto-Oncogene Transcription Factor (AID 2282990); settings: HepG2, Attagene cis-reporter transcription factor activity; actives raise or lower the signal
Chain of Myc proto-oncogene protein (Homo sapiens) (P01106 whole entry, looked up): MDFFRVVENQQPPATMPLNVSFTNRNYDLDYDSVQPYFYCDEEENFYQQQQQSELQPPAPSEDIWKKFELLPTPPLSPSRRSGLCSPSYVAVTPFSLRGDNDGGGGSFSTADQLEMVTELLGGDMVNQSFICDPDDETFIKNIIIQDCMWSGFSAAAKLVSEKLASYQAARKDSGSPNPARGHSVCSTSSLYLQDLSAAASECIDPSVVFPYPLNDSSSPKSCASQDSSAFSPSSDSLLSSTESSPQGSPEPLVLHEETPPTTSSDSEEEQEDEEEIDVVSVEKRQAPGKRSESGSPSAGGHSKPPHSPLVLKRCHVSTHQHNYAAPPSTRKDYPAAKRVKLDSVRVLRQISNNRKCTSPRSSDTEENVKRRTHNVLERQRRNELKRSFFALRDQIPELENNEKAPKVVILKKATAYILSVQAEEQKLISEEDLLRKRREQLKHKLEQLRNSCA
Outline: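 HepG2, transient MRTU transfection (cis promoters, endogenous TFs); 24 h dosing; TriZol RNA → oligo(dT) RT → PCR → 6-FAM primer extension → HpaI cut → CE. Bidirectional fit vs DMSO.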

[9] = ATG_NRF2_ARE_CIS: Attagene CIS-FACTORIAL HepG2 Assay for human Nuclear Factor Erythroid 2 Related Factor 2 (NFR2) response to Antioxidant Response Elements (ARE) (AID 2282992); settings: HepG2 Attagene ARE/NRF2 reporter, transcription factor activity; actives raise or lower the signal
Outline: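 Multiplexed reporter mRNA profiling in HepG2 after a 24 h chemical exposure. Curves fitted in both directions relative to DMSO negative control.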

[10] = ATG_Oct_MLP_CIS: Attagene CIS-FACTORIAL HepG2 Assay for human Octamer-Binding Transcription Factor (Oct) (AID 2282993); settings: HepG2 Attagene cis-factorial Oct reporter, mRNA; actives raise or lower the signal
Outline: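 HepG2 cells transiently transfected with cis-element-driven reporter transcription units (endogenous TF activity); 24 h compound exposure. Reporter mRNA quantified by RT-PCR, 6-FAM labelling, HpaI digestion and capillary electrophoresis; bidirectional fit versus DMSO baseline.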

[11] = target: Cellular tumor antigen p53 (Homo sapiens) (UniProt P04637); assay: ATG_p53_CIS: Attagene CIS-FACTORIAL HepG2 Assay for human p53 Transcription Factor (AID 2282994); settings: HepG2 p53 cis-element reporter, Attagene mRNA; actives raise or lower the signal
Chain of Cellular tumor antigen p53 (Homo sapiens) (P04637 whole entry, looked up): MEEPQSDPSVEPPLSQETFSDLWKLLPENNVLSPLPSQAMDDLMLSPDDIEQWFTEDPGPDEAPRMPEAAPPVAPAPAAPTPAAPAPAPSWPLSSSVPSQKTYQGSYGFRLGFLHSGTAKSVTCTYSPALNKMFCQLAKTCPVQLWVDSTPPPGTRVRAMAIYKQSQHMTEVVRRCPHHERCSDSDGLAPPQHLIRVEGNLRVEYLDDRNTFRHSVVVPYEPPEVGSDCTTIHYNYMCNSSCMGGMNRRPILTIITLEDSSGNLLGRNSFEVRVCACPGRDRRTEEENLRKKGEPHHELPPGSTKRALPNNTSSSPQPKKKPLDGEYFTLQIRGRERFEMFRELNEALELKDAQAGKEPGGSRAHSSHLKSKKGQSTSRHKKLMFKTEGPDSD
Outline: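 Multiplexed reporter mRNA assay in human HepG2 liver cells; cis-regulated units report endogenous factor activity. Values come from bidirectional curve fitting against DMSO negative control after 24 h treatment.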

[12] = target: Hepatocyte nuclear factor 4-alpha (Homo sapiens) (UniProt P41235); assay: ATG_HNF4a_TRANS: Attagene TRANS-FACTORIAL HepG2 Assay for human Hepatocyte Nuclear Factor 4 alpha (HNF4a) (AID 2282982; active = hit-call score of the fitted dose curve at least 0.9, where 1 is the maximum); settings: HepG2 HNF4a transactivation reporter, mRNA readout
Chain of Hepatocyte nuclear factor 4-alpha (Homo sapiens) (P41235 whole entry, looked up, the tested form may be a part): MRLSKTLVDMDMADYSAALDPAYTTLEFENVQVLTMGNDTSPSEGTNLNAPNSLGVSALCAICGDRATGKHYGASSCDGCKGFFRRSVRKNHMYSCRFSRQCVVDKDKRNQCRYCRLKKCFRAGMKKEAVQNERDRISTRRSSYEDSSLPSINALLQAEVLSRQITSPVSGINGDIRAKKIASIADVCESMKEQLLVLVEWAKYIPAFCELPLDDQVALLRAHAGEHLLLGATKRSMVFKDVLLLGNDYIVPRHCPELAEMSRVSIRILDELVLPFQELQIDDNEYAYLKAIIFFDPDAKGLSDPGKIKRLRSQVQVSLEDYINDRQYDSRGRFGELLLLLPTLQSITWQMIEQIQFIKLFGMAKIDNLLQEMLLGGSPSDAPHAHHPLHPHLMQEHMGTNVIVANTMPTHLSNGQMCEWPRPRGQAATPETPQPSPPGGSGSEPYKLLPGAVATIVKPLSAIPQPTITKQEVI
Outline: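 Readout is fluorescent reporter-transcript fragments resolved by capillary electrophoresis after RT-PCR from HepG2 cells dosed for 24 h. Cells carried transfected GAL4-UAS reporter constructs measuring exogenous NR-GAL4 chimera activity; DMSO served as baseline.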

[13] = ATG_NF_kB_CIS: Attagene CIS-FACTORIAL HepG2 Assay for human Nuclear Factor Kappa B (NF-kB) (AID 2282991); settings: HepG2 Attagene cis-factorial NF-kB reporter mRNA; actives raise or lower the signal
Outline: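 Read-out: reporter transcript levels quantified by RT-PCR plus capillary electrophoresis of 6-FAM-labelled, HpaI-cut fragments. Transfected HepG2 cells, 24 h compound exposure, endogenous NF-kB-driven cis element; gain or loss scored versus DMSO.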

[14] = target: Bile acid receptor (Homo sapiens) (UniProt Q96RI1); assay: ATG_FXR_TRANS: Attagene TRANS-FACTORIAL HepG2 Assay for Farnesoid X Receptor (FXR) (AID 2282979; active = hit-call score of the fitted dose curve at least 0.9, where 1 is the maximum;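 also: hits raise reporter mRNA above DMSO so AC50 marks FXR activation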); settings: HepG2 Attagene TRANS FXR-GAL4 reporter transcription
Chain of Bile acid receptor (Homo sapiens) (Q96RI1 whole entry, looked up, the tested form may be a part): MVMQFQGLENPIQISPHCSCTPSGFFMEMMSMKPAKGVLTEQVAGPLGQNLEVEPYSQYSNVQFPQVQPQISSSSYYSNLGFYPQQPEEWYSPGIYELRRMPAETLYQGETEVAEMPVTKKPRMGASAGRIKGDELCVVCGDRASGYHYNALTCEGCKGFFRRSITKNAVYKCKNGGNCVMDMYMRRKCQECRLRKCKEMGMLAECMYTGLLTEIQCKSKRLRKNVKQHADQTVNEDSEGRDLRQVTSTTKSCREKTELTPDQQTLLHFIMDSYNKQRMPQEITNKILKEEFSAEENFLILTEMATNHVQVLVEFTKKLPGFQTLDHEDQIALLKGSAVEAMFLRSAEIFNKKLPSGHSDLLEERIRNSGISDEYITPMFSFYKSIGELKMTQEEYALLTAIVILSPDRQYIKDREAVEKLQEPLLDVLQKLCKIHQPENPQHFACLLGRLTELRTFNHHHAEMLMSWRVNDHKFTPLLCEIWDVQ
Outline: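 Chimeric FXR-GAL4 activity in transiently transfected human HepG2 liver cells is scored as induction of reporter mRNA after 24 h of dosing. Detection uses RT-PCR with fluorescent labelling and capillary electrophoresis, with DMSO serving as baseline.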

[15] = target: Oxysterols receptor LXR-beta (Homo sapiens) (UniProt P55055); assay: ATG_LXRb_TRANS: Attagene TRANS-FACTORIAL HepG2 Assay for human Liver X Receptor beta (LXRb) (AID 2282981; active = hit-call score of the fitted dose curve at least 0.9, where 1 is the maximum); settings: HepG2 Attagene TRANS GAL4-LXRb reporter, mRNA
Chain of Oxysterols receptor LXR-beta (Homo sapiens) (P55055 whole entry, looked up, the tested form may be a part): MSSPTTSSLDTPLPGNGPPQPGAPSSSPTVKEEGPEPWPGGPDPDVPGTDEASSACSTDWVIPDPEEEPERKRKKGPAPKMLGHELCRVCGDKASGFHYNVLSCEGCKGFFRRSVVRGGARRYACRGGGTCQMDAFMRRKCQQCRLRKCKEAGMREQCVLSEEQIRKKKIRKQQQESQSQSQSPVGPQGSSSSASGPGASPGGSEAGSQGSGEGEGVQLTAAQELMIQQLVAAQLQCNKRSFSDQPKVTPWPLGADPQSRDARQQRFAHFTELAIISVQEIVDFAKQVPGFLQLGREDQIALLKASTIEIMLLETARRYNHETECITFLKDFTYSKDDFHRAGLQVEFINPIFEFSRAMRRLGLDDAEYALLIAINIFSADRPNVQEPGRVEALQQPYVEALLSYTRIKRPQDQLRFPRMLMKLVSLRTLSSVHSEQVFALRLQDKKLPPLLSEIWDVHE
Outline: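 Transient transfection HepG2 (multiplexed RTUs, GAL4-UAS); NR-Gal4 chimera; 24 h exposure; RNA → RT-PCR → 6-FAM primer extension → HpaI → CE; increase vs DMSO.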

[16] = target: Oxysterols receptor LXR-alpha (Homo sapiens) (UniProt Q13133); assay: ATG_LXRa_TRANS: Attagene TRANS-FACTORIAL HepG2 Assay for human Liver X Receptor alpha (LXRa) (AID 2282980; active = hit-call score of the fitted dose curve at least 0.9, where 1 is the maximum); settings: HepG2 Attagene TRANS reporter, LXRa transactivation
Chain of Oxysterols receptor LXR-alpha (Homo sapiens) (Q13133 whole entry, looked up): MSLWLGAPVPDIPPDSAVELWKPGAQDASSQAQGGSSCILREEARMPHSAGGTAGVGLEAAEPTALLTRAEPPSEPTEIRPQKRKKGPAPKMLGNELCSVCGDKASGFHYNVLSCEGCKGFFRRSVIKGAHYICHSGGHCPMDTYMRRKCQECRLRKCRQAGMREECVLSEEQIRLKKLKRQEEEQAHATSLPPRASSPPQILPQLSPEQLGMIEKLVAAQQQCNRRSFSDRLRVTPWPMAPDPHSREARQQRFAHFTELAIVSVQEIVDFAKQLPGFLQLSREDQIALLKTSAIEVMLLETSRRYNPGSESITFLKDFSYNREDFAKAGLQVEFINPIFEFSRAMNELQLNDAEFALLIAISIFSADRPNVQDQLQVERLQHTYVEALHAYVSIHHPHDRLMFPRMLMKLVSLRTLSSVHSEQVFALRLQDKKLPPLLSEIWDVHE
Outline: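 Transient HepG2 transfectants, 24 h dosing, RT-PCR/CE mRNA reporter quantitation; gain-of-signal vs DMSO.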

C/C=C(\C)C(=O)OC/C=C(\C)CCC=C(C)C
outcome [1]: inactive | outcome [2]: inactive | outcome [3]: inactive | AC50 [4]: 20 µM (active) | outcome [5]: inactive | outcome [6]: inactive | outcome [7]: inactive | outcome [8]: inactive | AC50 [9]: 100 µM (active) | outcome [10]: inactive | outcome [11]: inactive

C=C(C)C(=O)OCCC(C)OC(=O)C(=C)C (centres undefined)
outcome [1]: inactive | outcome [12]: inactive | outcome [3]: inactive | outcome [5]: inactive | outcome [6]: inactive | outcome [7]: inactive | outcome [8]: inactive | outcome [13]: inactive | outcome [9]: inactive | outcome [10]: inactive | outcome [11]: inactive

CCCCCCCCSCc1cc(C)c(O)c(CSCCCCCCCC)c1
outcome [14]: inactive | outcome [15]: inactive | outcome [2]: inactive | outcome [3]: inactive | outcome [5]: inactive | outcome [6]: inactive | outcome [7]: inactive | outcome [8]: inactive | outcome [13]: inactive | outcome [9]: inactive | outcome [10]: inactive | outcome [11]: inactive

CCCCCCCCOC(C)=O
outcome [16]: inactive | outcome [15]: inactive | outcome [12]: inactive | outcome [2]: inactive | outcome [5]: inactive | outcome [6]: inactive | outcome [7]: inactive | outcome [8]: inactive | outcome [13]: inactive | outcome [9]: inactive | outcome [10]: inactive | outcome [11]: inactive

CNC(=C[N+](=O)[O-])NCCSCc1ccc(CN(C)C)o1
outcome [16]: inactive | outcome [15]: inactive | outcome [3]: inactive | outcome [5]: inactive | outcome [6]: inactive | outcome [7]: inactive | outcome [8]: inactive | outcome [13]: inactive | outcome [9]: inactive | outcome [10]: inactive | outcome [11]: inactive

CCNC(=S)NCC
outcome [16]: inactive | outcome [15]: inactive | outcome [2]: inactive | outcome [3]: inactive | outcome [5]: inactive | outcome [6]: inactive | outcome [7]: inactive | outcome [8]: inactive | outcome [13]: inactive | outcome [9]: inactive | outcome [10]: inactive | outcome [11]: inactive

Source: PubChem BioAssay (EPA / NIEHS)
